# Results filed as inconclusive are left out. Entries that show only a call come without a potency. Calls of active or inactive are those of the source. The call rests on the fitted dose curve; in most records, active means well fitted inhibition curve with a large enough effect in the repeat runs; inconclusive means weak or mixed curves; inactive means flat fitted curve, though single readings scatter.
# Test: qHTS assay to identify small molecule HDAC inhibitors (AID 1259364); further: top concentration of the series differs between compounds; nearly all actives have a fitted effect of over 45% in size
# Conditions: HCT-116 HDAC-Glo I/II luminescence, 2 h; series mostly up to 92.4 µM
# Description: U.S. Tox21 Program National Center for Advancing Translational Sciences [NCATS] NIH Chemical Genomics Center [NCGC] U.S. Environmental Protection Agency [EPA] National Institutes of Environmental Health Sciences [NIEHS] National Toxicology Program [NTP] U.S. Food and Drug Administration [FDA] Tox21 Assay Overview: Histone deacetylases (HDACs) are a group of epigenetic enzymes that regulate gene expression by histone deacetylation. HDACs are capable of introducing epigenetic modifications and such aberrations contribute to the onset and progression of several human diseases, thus making HDACs a popular therapeutic target. For identifying endogenous class I/II HDAC inhibitors a homogenous, luminogenic HDAC I/II cell based assay was used to measure the relative activity of class I and II HDACs from cells. Wild type HCT-116 cells were used to screen Tox21 libraries for identifying class I/II HDAC inhibitors.
# Tox21 Assay Protocol Summary: HCT-116 cells were dispensed at 1,500 per well in 5uL of culture medium into white solid bottom 1536-well plates (Greiner Bio-One, Monroe, NC) using a Multidrop Combi (Thermo Scientific, Waltham, MA) dispenser. The assay plates were incubated at 37 C and 5% CO2 for an overnight, and then 23nL of compounds dissolved in DMSO and positive control were transferred using a Pintool station (Wako, San Diego, CA). The assay plates were incubated at 37C and 5% CO2 for 2hr. After compound treatment, 4uL of HDAC-Glo reagent (Promega Corporation, Madison, WI) was added to each well of the assay plates using Flying Reagent Dispenser (FRD, Aurora Discovery, San Diego, CA) and incubated the assay plates at room temperature for 30min. The luminescence signal was quantified using a ViewLux plate reader (Perkin Elmer, Shelton, CT).
row,SMILES,Potency
1,CNC(=O)Oc1ccccc1OC(C)C,inactive
2,COC(=O)NS(=O)(=O)c1ccc(N)cc1,inactive
3,CN1C(=O)CN=C(c2ccccc2)c2cc(Cl)ccc21,inactive
4,CC(C)=C[C@@H]1[C@@H](C(=O)OCc2coc(Cc3ccccc3)c2)C1(C)C,inactive
5,CCCC1COC(Cn2cncn2)(c2ccc(Cl)cc2Cl)O1 (stereo not given),inactive
6,CCCCCOC(=O)c1ccccc1C(=O)OCCCCC,inactive
7,CC(Oc1ccc(Cl)cc1Cl)C(=O)O (stereo not given),inactive
8,CCC[CH2][Sn]([Cl])([Cl])[Cl],inactive
9,O=c1[nH]c2ccccc2c(=O)o1,inactive
10,CCc1cccc(C)c1N(C(=O)CCl)C(C)COC (stereo not given),inactive
11,CCNc1nc(NC(C)(C)C)nc(SC)n1,inactive
12,CC(C#N)CCC#N (stereo not given),inactive
13,CC(C)(C)C(O)(CCc1ccc(Cl)cc1)Cn1cncn1 (stereo not given),inactive
14,Nc1ccc(Cc2ccc(N)cc2)cc1,inactive
15,CCOP(=S)(OCC)SCCSCC,inactive
16,O=[N+]([O-])c1ccccc1,inactive
17,Clc1cccc(Cl)c1Cl,inactive
18,CCOP(=S)(OCC)Oc1cnc2ccccc2n1,inactive
19,C1CN2CCN1CC2,inactive
20,O=C(O)c1ccccn1,inactive

row,SMILES,Potency
1,CCC(C)(CC)c1cc(NC(=O)c2c(OC)cccc2OC)on1,inactive
2,CC(=O)C=C(C)C,inactive
3,C=CC(N)=O,inactive
4,CC(C)NC(=O)N1CC(=O)N(c2cc(Cl)cc(Cl)c2)C1=O,inactive
5,Cc1ccc([N+](=O)[O-])cc1C,inactive
6,CN=C=S,inactive
7,COC(=O)NC(=S)Nc1ccccc1NC(=S)NC(=O)OC,inactive
8,c1ccc(OP(Oc2ccccc2)Oc2ccccc2)cc1,inactive
9,O=c1n(Cl)c(=O)n(Cl)c(=O)n1Cl,inactive
10,COP(N)(=O)SC (stereo not given),inactive
11,CCNc1nc(NC(C)C)nc(SC)n1,inactive
12,NCCc1ccc(O)cc1,inactive
13,O=[N+]([O-])c1ccc([As](=O)(O)O)cc1,inactive
14,Cc1cc(-c2cc(C)c(N)c(C)c2)cc(C)c1N,inactive
15,Nc1ccc(Oc2ccc(N)cc2)cc1,inactive
16,COc1ccc2c3c1O[C@H]1[C@@H](O)C=C[C@H]4[C@@H](C2)N(C)CC[C@@]341,inactive
17,CCN(CC)c1ccccc1,inactive
18,C#CC(C)(C)NC(=O)c1cc(Cl)cc(Cl)c1,inactive
19,CC(C)C#N,inactive
20,CC1C=[C-]C=C1.[C-]#[O+].[C-]#[O+].[C-]#[O+].[Mn],inactive

# — PubChem BioAssay (Tox21)
